# Several values for one entry are separate records, joined by “and”; a condition that tells them apart may be missing. Equal values may be shown once. This is part of a sample that, as a whole, favours compounds with a hit. Of some 83,000 tested, about 20% had one in any assay.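 Cells were grown in 96-well plates and exposed to the test compound at a single concentration for 48 hours; results are reported as percent growth, with values below 10 considered active.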 Activity calls are given as the source filed them.
# How the values were obtained:
# Assay in all cases: NCI-60 one-dose screen, 48 h (100 = growth as untreated, 0 = no growth, -100 = all killed)
# T-47D breast = test system: T-47D breast
# BT-549 breast = test system: BT-549 breast
# MDA-MB-435 melanoma = test system: MDA-MB-435 melanoma
# Experimental: Growth inhibition of the MDA-MB-435 human Melanoma tumor cell line is measured as a screen for anti-cancer activity. Cells are grown in 96 well plates and exposed to the test compound for 48 hours. Compounds are tested at a single concentration, which is 10^-5 M for most compounds. The reported endpoint is percent growth (GI% or GIPRCNT), where numbers from 0 - 100% represent growth inhibition, and numbers from -100% - 0 represent cell death. For example, a value of 40 represents 60% growth inhibition. A value of 0 means no net growth occurred over the course of the experiment. A value of -40 indicates 40% of cells at the beginning of the experiment died by the end of the experiment. A value of -100 means all cells are dead at the end of the experiment.
# NCI-60 Human Tumor Cell Lines Screen was performed using the standard one-dose NCI protocol, which is described in more detail at https://dtp.cancer.gov/discovery_development/nci-60/default.htm.
# Compounds with GIPRCNT values below 10 were considered active. Activity score was based on GIPRCNT using the following formula: […]
# Score is 0 for GIPRCNT values of 100 or above, 50 for GIPRCNT values of 0, and 100 for GIPRCNT values of -100.
# SW-620 colon = test system: SW-620 colon
# MCF7 breast = test system: MCF7 breast
# HCT-116 colon = test system: HCT-116 colon
# HCC-2998 colon = test system: HCC-2998 colon
# KM12 colon = test system: KM12 colon
smiles,measurement,setting,value
COc1ccc2sc3cccc(NCCN(C)C)c3c(=O)c2c1,growth,T-47D breast; 10 µM,70.7% (inactive) and -34.7% (active)
same,growth,BT-549 breast; 10 µM,80.1% (inactive) and 29.6% (inactive)
same,growth,MDA-MB-435 melanoma; 10 µM,31.3% (inactive) and -86.9% (active)
same,growth,SW-620 colon; 10 µM,24.5% (inactive) and -79% (active)
same,growth,MCF7 breast; 10 µM,30.5% (inactive) and -72.8% (active)
same,growth,HCT-116 colon; 10 µM,18.5% (inactive) and -76.2% (active)
same,growth,HCC-2998 colon; 10 µM,28.1% (inactive) and -83% (active)
same,growth,KM12 colon; 10 µM,38.3% (inactive) and -7.99% (active)
CC/C(=C(\c1ccccc1)c1ccc(OCCN(C)C)cc1)c1ccccc1,growth,T-47D breast; 12.5 µM,-18.5% (active)
same,growth,BT-549 breast; 10 µM,69.8% (inactive)
same,growth,BT-549 breast; 12.5 µM,-96% (active)
same,growth,MDA-MB-435 melanoma; 10 µM,37.8% (inactive)
same,growth,MDA-MB-435 melanoma; 12.5 µM,-87.2% (active)
same,growth,SW-620 colon; 10 µM,4.89% (active)
same,growth,SW-620 colon; 12.5 µM,-50.4% (active)
same,growth,MCF7 breast; 10 µM,-10.3% (active)
same,growth,MCF7 breast; 12.5 µM,-61.6% (active)
same,growth,HCT-116 colon; 10 µM,26.2% (inactive)
same,growth,HCT-116 colon; 12.5 µM,-98.1% (active)
same,growth,HCC-2998 colon; 10 µM,16.3% (inactive)
same,growth,HCC-2998 colon; 12.5 µM,-96.2% (active)
same,growth,KM12 colon; 10 µM,25% (inactive)
same,growth,KM12 colon; 12.5 µM,-74.4% (active)
CC[C@@]1(O)C(=O)OCc2c1cc1n(c2=O)Cc2cc3c(CN(C)C)c(O)ccc3nc2-1,growth,T-47D breast; 10 µM,9.96% (active) and 8.7% (active)
same,growth,BT-549 breast; 10 µM,-1.81% (active) and -14.9% (active)
same,growth,MDA-MB-435 melanoma; 10 µM,-44.2% (active) and -55% (active)
same,growth,SW-620 colon; 10 µM,9.23% (active) and 7.32% (active)
same,growth,MCF7 breast; 10 µM,1.58% (active) and 5.19% (active)
same,growth,HCT-116 colon; 10 µM,0.82% (active) and -14.2% (active)
same,growth,HCC-2998 colon; 10 µM,-14.2% (active) and -26.3% (active)
same,growth,KM12 colon; 10 µM,6.1% (active) and -42.5% (active)
CN(Cc1cnc2nc(N)nc(N)c2n1)c1ccc(C(=O)N[C@@H](CCC(=O)O)C(=O)O)cc1,growth,T-47D breast; 2.5 µM,55.6% (inactive)
same,growth,T-47D breast; 10 µM,46.2% (inactive)
same,growth,BT-549 breast; 2.5 µM,40.9% (inactive)
same,growth,BT-549 breast; 10 µM,46.9% (inactive)
same,growth,MDA-MB-435 melanoma; 2.5 µM,25.7% (inactive)
same,growth,MDA-MB-435 melanoma; 10 µM,27.2% (inactive)
same,growth,SW-620 colon; 2.5 µM,41.9% (inactive)
same,growth,SW-620 colon; 10 µM,35.6% (inactive)
same,growth,MCF7 breast; 2.5 µM,24.4% (inactive)
same,growth,MCF7 breast; 10 µM,17.2% (inactive)
same,growth,HCT-116 colon; 2.5 µM,18.5% (inactive)
same,growth,HCT-116 colon; 10 µM,22.7% (inactive)
same,growth,HCC-2998 colon; 2.5 µM,8.58% (active)
same,growth,HCC-2998 colon; 10 µM,106% (inactive)
same,growth,KM12 colon; 2.5 µM,30.6% (inactive)
same,growth,KM12 colon; 10 µM,31.9% (inactive)

# — PubChem BioAssay (NCI)
